Shown are actives, neighbours in structure and some others; about 19% of the full set was active somewhere.
ELG1 DNA repair – ELG1-dependent DNA repair inhibition; AID 504467; HEK293T ELG1-luciferase reporter, luminescence, 16 h; DNA damage induced by 5-fluorouridine; Potency, µM (titrated, usually from 46.1 µM), for the others: top-dose activity change, negative = inhibition, hits mostly inhibitors; 330,000 compounds, 2.3% hits; further: potency means the concentration at half of the fitted maximal effect; nearly all actives have a fitted effect of over 55% in size
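Overnight (16 hr) co-exposure of 2,000 cells/well to 5-fluorouridine and compound at 37 °C preceded detection. Luciferase was quantified via ONE-Glo luminescence; loss of signal denotes inhibition.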
TDP1 cell CPT – growth inhibition of DT40 Tdp1-/-;hTDP1 cells with camptothecin (screen for TDP1 inhibitors) | Potency, µM (highest dose often 46.2 µM), inactives show top-dose activity change, negative = growth inhibition, hits mostly inhibitors | 420,000 compounds, 12% hits | AID 686979 | chicken DT40 Tdp1-/-;hTDP1 cells + 20 nM CPT, ATP luminescence, 48 h; further: potency means the concentration at half of the fitted maximal effect; nearly all actives have a fitted effect of over 55% in size
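Chicken DT40 Tdp1-/- cells stably complemented with human TDP1 were seeded at 400 cells/well in medium containing 20 nM camptothecin, exposed to pin-transferred compounds, and grown at 37 °C for at least 48 hr. Viability was read as ATP luminescence.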
TDP1 cell noCPT – qHTS for Inhibitors of human tyrosyl-DNA phosphodiesterase 1 (TDP1): qHTS in cells in absence of CPT | 420,000 compounds, 15% hits | Potency, µM (highest dose often 46.2 µM), without a hit: at the highest dose activity change, negative = growth inhibition, most hits filed as inhibitors | DT40 Tdp1-/- hTDP1 cells, no CPT, ATP luminescence, 48 h | AID 686978, 2013; further: potency means the concentration at half of the fitted maximal effect; nearly all actives have a fitted effect of over 55% in size
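Seeded 400 DT40-hTDP1 cells/well (vehicle DMSO, no 20 nM CPT); pinned compounds; ≥48 hr at 37 °C; CellTiter-Glo luminescence as viability measure.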
IL1B secr inh – blocks inflammasome-driven IL-1 beta release; 360,000 compounds, 4.7% hits; THP-1 LPS/ATP IL-1B secretion, AlphaLISA, 16 h; hits give low values; activity change, % at 57.5 µM; in the data active means activity change below about -50%; inconclusive means mostly about -30% to -49%
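THP-1 cells pretreated 1 hr with compounds (up to 57.5 uM final), then stimulated with LPS (250 ng/mL final) plus ATP (1.25 mM final); secreted IL-1B measured by AlphaLISA after 16 hr, decreased signal indicating inhibition.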
Giardia killer – Giardia lamblia killing; AID 540267; activity change, % at 7.66 µM, hits read low; Giardia lamblia trophozoite viability; 340,000 compounds, 0.15% hits; in the data active means activity change below about -80%; inconclusive means between about -30% and that limit;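 further: parasites exposed to compound for two days anaerobically before the ATP read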
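Trophozoite viability was measured as ATP-dependent luminescence, read 15-30 min after reagent addition. Before that, parasites at 100 cells/well were exposed to compounds for 48 h, anaerobically, at 37 deg C.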
TDP1 inh – TDP1 (human) enzyme inhibition. Potency, µM (titrated, usually from 130 µM), for the others: at the highest dose activity change, negative = inhibition, hits mostly inhibitors. recombinant TDP1, AlphaScreen DNA substrate cleavage. 350,000 compounds, 0.28% hits; further: potency means the concentration at half of the fitted maximal effect; nearly all actives have a fitted effect of over 40% in size
Target sequence (Q9NUW8 whole entry, looked up): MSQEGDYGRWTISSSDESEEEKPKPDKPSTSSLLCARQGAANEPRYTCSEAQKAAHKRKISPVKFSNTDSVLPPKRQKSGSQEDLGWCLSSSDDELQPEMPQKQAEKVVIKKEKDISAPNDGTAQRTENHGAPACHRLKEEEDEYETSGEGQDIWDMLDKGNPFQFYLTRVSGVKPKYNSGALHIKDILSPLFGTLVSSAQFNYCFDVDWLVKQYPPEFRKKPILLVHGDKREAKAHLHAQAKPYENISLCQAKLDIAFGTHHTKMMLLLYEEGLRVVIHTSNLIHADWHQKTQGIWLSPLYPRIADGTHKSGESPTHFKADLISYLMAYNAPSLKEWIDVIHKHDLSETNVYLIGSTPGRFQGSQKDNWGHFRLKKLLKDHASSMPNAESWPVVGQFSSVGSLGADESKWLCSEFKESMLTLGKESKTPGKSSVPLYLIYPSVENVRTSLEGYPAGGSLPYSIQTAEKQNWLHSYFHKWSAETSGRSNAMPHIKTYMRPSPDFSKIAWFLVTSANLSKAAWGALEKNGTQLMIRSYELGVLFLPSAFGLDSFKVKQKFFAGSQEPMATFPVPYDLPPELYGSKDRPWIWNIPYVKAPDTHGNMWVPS
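Tdp1 1 nM final; 15 min RT w/ cpd; substrate 15 nM, 5 min; beads 10 ug/ml, 10 min; AlphaScreen read. Neg ctrl: no enzyme.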
Active calls of the source: *; i = inactive; ? = inconclusive; . = no result given; [ ] = dose if it differs, or a comment. Unless noted, the call rests on the fitted dose curve; in most records, active means well fitted curve in the direction sought with a large enough effect; inconclusive means small, poorly fitted or top-dose-only effect, or another doubt; inactive means no such curve, though single readings can be large; an effect the other way counts as inactive or inconclusive. On the % scale 0 is the no-effect control and ±100 the full control effect.

SMILES	ELG1 DNA repair	TDP1 cell CPT	TDP1 cell noCPT	IL1B secr inh	Giardia killer	TDP1 inh
COc1ccc(S(=O)(=O)N2CCOCC2)cc1NC(=O)COC(=O)CC1CC2CCC1C2 (centres undefined)	10%	-26%	-6%	15	-18	2%
CCN1CCN(CCCNC(=O)c2ccc3c(c2)NC(=O)c2ccccc2S3)CC1	?	-25%	?	13	-4	1%
CCOC(=O)C1CCC(CN(Cc2ccc(OC)cc2)S(=O)(=O)c2ccc(C)cc2)CC1 (centres undefined)	.	21µM*	13µM*	.	.	10%
O=C(c1cc2nc(-c3ccco3)cc(C(F)(F)F)n2n1)N1CCN(Cc2ccccc2)CC1	?	18µM*	?	-29	-6	0%
COc1cccc(CNC(=O)C(NS(=O)(=O)c2ccc3c(c2)oc(=O)n3C)C(C)C)c1 (centres undefined)	.	4%	7%	.	.	6%
Cc1cc(C)c2c(N)c(C(=O)Nc3ncc(C)s3)sc2n1	?	16µM*	18µM*	-19	-108*	.
COC(=O)[C@@]12C[C@@H](CC(=O)NCc3cccc(C(F)(F)F)c3)C(=O)N(Cc3ccccc3)C1=CCC(C)(C)C2	.	?	?	-78*	.	.
COc1cccc(NC(=O)C2C3C=CC(C3)C2C(=O)O)c1 (centres undefined)	-2%	4%	-17%	7	7	.
COc1cc(/C=C/c2nc(C#N)c(N3CCCCC3)o2)cc(OC)c1OC	.	8.2µM*	7.3µM*	.	.	5%
O=C(NCc1cccnc1)c1ccc2c(c1)N(Cc1ccccc1)CCS2	?	?	?	-21	-13	11%
O=C(CSc1nnnn1-c1ccc2c(c1)OCO2)NCc1cccs1	-2%	-20%	-24%	-14	5	4%
Cc1nnnn1/C(=C\c1ccccc1)C(=O)OCC(=O)NC1CCCCC1	?	13µM*	15µM*	-103*	10	-6%[0.505 µM]
COc1ccc(-n2nnnc2SCC(=O)Nc2ccc3c(c2)OCCO3)cc1OC	?	?	9.2µM*	0	-8	-2%
Cc1ccc(-c2nnc(-c3ccc(NC(=O)c4ccco4)cc3)o2)cc1	-19%	23µM*	21µM*	0	6	0%
COc1ccc(B(O)O)c(CN2CCN(C(=O)OC(C)(C)C)CC2)c1	.	4%	1%	-8	-19	.
COc1cc(/C=N\n2nnnc2N)ccc1OCc1ccc(F)cc1	?	-8%	-20%	-21	-12	1%
O=C(NCc1ccc(Cl)cc1)C1(c2cccs2)CCOCC1	.	?	?	.	.	-3%
CC1CC(C)CN(C(=O)c2ccc3c(c2)N(Cc2ccccc2)CCS3)C1 (centres undefined)	-18%	?	?	?	-26	5%
C[S+](C)CC(=O)c1ccc2ccccc2c1	.	-15%	-12%	.	.	.
Cc1ccc(C)c(-n2nnnc2SCC(=O)NCC2CCCO2)c1 (centres undefined)	8%	-9%	6%	-3	5	2%
Cc1c(-c2ccc(Cl)cc2)oc(=O)c2c(N)n(-c3ccccc3)nc12	?	?	7.3µM*	0	5	50µM*
CC(=O)c1ccc(NC(=O)Cn2cc(S(=O)(=O)Cc3cccc(Cl)c3)c3ccccc32)cc1	.	23µM*	23µM*	.	.	6%
Cc1ccc(-n2c(C)cc(/C=C3/C(=N)N4C(c5ccccc5)=CSC4=NC3=O)c2C)cc1	10%	?	23µM*	13	26	2%
Cc1ccccc1C(=O)N1CCC(C(=O)Nc2cccc(S(=O)(=O)N3CCCCC3)c2)CC1	-28%	?	?	-13	5	3%
CCC(C)Cn1cnc2c(SCc3ccccn3)nc(N)nc21 (centres undefined)	.	-14%	?	-9	-2	.
O=c1n(Cc2cc3c(cc2Cl)OCO3)c(=O)n2n1CC[C@H]1/C(=N\OC[C@@H](O)COCc3ccco3)[C@H]3O[C@@H]3[C@@H](O)[C@@H]12	.	.	.	.	.	6%[21 µM]
